Screening data (PubChem)
In the library only some 4.7% were active in any assay of this set; here they are far more common.
SKKanGAS inh – blocks kanamycin growth of S. pyogenes SKKanGAS strain; hit rate 1.3% among 300,000; inhibition, % at 7.5 µM; AID 1662; BacTiter-Glo, 6 h;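 active = mean replicate score, as percent of positive control median, at least 50; inconclusive = mean below 50 but one replicate at or above 50; inactive = mean and every replicate below 50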;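 also: strain carries kanamycin resistance gene driven by streptokinase promoter and grows in 40 µg/ml kanamycin; loss of luminescence reflects streptokinase promoter inhibition or plain growth inhibition; 0% = median of DMSO wells and 100% = positive control at its reference dose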
Calb FLC – affects C. albicans growth with fluconazole. growth inhibition, % (no concentration beside the values). AID 1979. C. albicans CaCi-2 (fluconazole-resistant clinical isolate) + fluconazole, Alamar Blue growth, 48 h. hit rate 0.57% among 300,000;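 active = growth inhibition above about 58% in most replicates, limit read from the data, passing the limit was not always enough; inconclusive = exactly half the replicates above a set limit; inactive = most replicates below a set limit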;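 also: all wells also contain fluconazole at 8 µg/ml as a sub-toxic cotreatment; 0% = median of DMSO wells and 100% = median of geldanamycin control wells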
TIM10 inh – TIM10 yeast growth inhibition; S. cerevisiae TIM10 strain growth, BacTiter-Glo luminescence, 24 h; inhibition, % at 10 µM; hit rate 1.4% among 330,000; AID 463195;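 active = inhibition of 40% or more at the single tested concentration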;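 also: wild-type TIM10 isogenic control strain grown at permissive 25 °C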
tim23-1 inh – tim23-1 yeast growth inhibition | S. cerevisiae tim23-1 growth, BacTiter-Glo luminescence, 24 h | hit rate 1.3% among 330,000 | inhibition, % at 20 µM;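 active = growth inhibition of the mutant yeast at or above 50%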;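 also: temperature-sensitive mutant grown at 25 °C; plate controls were DMSO-treated mutant yeast for no effect and medium wells lacking yeast for full effect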
PfHsp90 set2 – inhibits growth of yeast expressing Plasmodium falciparum Hsp90. S. cerevisiae expressing PfHsp90, BacTiter-Glo ATP, 48 h; yeast lacking PDR1 and PDR3 efflux regulators. inhibition, % at 9.4 µM. hit rate 0.32% among 310,000. AID 504621;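 active = every replicate shows inhibition above about 80%, whatever the replicate mean, limit read from the data; inconclusive = mean inhibition reaches the set limit but some replicate falls short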;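 also: 0% = DMSO neutral controls and 100% = 20 µM radicicol positive controls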
tim10-1 inh – tim10-1 yeast growth inhibition; inhibition, % at 20 µM; hit rate 2.2% among 330,000; AID 463190; S. cerevisiae tim10-1 ts strain growth, BacTiter-Glo, 24 h;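 active = inhibition of at least 40%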;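 also: mutant grown at 25 °C; 0% = DMSO wells with yeast and 100% = wells holding no yeast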
tim10-1 conf – tim10-1 yeast growth inhibition, confirmed; shares compounds with tim10-1 inh; S. cerevisiae tim10-1 ts strain growth, BacTiter-Glo, 24 h; inhibition, % at 20 µM; hit rate 56% among 7,400;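 active = inhibition of yeast growth at or above a set limit in either of two repeat tests at 20 µM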;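 also: tim10-1 mutant grown at permissive 25 °C to find synthetic lethal compounds; 0% = DMSO yeast wells and 100% = medium wells without yeast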
tim10 confirm – confirmation of TIM10 yeast growth inhibitors; shares compounds with TIM10 inh; S. cerevisiae tim10 strain growth, BacTiter-Glo luminescence, 24 h; inhibition, % at 10 µM; hit rate 63% among 4,600; AID 463215;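 active = inhibition of yeast growth at or above a set limit in either of two replicates at 10 µM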;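 also: this counterscreen used the strain with wild-type TIM10; 0% = yeast with DMSO and 100% = medium wells lacking yeast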
tim23-1 conf – tim23-1 yeast growth inhibition, confirmed; shares compounds with tim23-1 inh; S. cerevisiae tim23-1 growth, BacTiter-Glo luminescence, 24 h; inhibition, % at 20 µM; hit rate 83% among 4,400; AID 463218;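 active = inhibition above about 39% in either of two replicate wells at 20 µM, limit read from the data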;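 also: temperature-sensitive tim23-1 mutant grown at 25 °C; 0% = DMSO wells with yeast and 100% = medium wells without yeast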
Starred values were filed as active, the others as inactive; ? = inconclusive; . = no result given.

SMILES | SKKanGAS inh | Calb FLC | TIM10 inh | tim23-1 inh | PfHsp90 set2 | tim10-1 inh | tim10-1 conf | tim23-1 conf | others
Cc1cc[n+](C2=C([O-])c3ccccc3C(=O)/C2=N\S(=O)(=O)c2cccs2)cc1C | 19 | 55 | 1 | 13 | -6 | 13 | . | .
CCN(CC)C1CC(=O)N(c2cccc(C)c2)C1=O (stereo not drawn) | -3 | -4 | 30 | 54* | . | 59* | 56* | 66*
N/C(=N\OC(=O)c1ccc(Cl)cc1Cl)c1cccnc1 | 8 | 8 | 51* | 52* | . | 58* | 55* | 42* | tim10 confirm=36*
COc1ccc(C(=S)N2CCOCC2)cc1OC(=O)c1ccc([N+](=O)[O-])cc1[N+](=O)[O-] | 4 | -1 | 71* | 58* | 2 | 60* | 74* | 68* | tim10 confirm=68*
CCN(CC)c1nc(OCCNC(=O)Nc2ccccc2)nc(N(CC)CC)n1 | 5 | -6 | 27 | 62* | -9 | 42* | 35* | 50*
O=C(Nc1ccc(F)cc1)C1C(c2ccccc2)C1(Cl)Cl (stereo not drawn) | 1 | -20 | 41* | 59* | -35 | 48* | 39* | 40* | tim10 confirm=-10
CN1c2ccccc2-c2ccccc2S1(=O)=O | . | . | . | . | -48 | . | . | .
Cc1cccc(C(=O)NC(C(=O)Nc2ccc(S(=O)(=O)Nc3nccs3)cc2)C(C)C)c1 (stereo not drawn) | . | . | . | . | 16 | . | . | .
O=C(NC1CCCC1)c1cccc(Oc2ccccc2)c1 | -5 | -23 | 42* | 38 | -14 | 46* | 26 | . | tim10 confirm=32*
Cn1nnc2cc(C(=O)NC(C)(C)C)ccc21 | 2 | -4 | -2 | 9 | -1 | -13 | . | .
COC(=O)c1c(N)sc(Cc2ccccc2)c1C | 12 | 8 | 5 | 26 | -26 | 19 | . | .
Cc1c(Cc2ccccc2)c(NCCN(C)C)n2c(nc3ccccc32)c1C#N | -3 | 7 | 69* | 58* | 111* | 48* | 57* | 69* | tim10 confirm=80*
Cc1ccc(S(=O)(=O)N2CCCC2CNC(=O)C(=O)NCCN2CCOCC2)cc1 (stereo not drawn) | -4 | 3 | 9 | -1 | . | -3 | . | .
COc1ccc(-[n+]2c(C)cc(/C=C3\Sc4ccccc4N3C)cc2C)cc1 | 40 | -6 | 66* | 82* | -28 | 77* | 76* | 84* | tim10 confirm=67*
CSc1cccc(NC(=O)/C=C/c2ccccc2)c1 | -6 | 22 | 40 | 44 | 12 | 30 | . | . | tim10 confirm=16
COc1ccc(CCC(=O)NNC(=O)Cn2nc(C)cc2C)cc1 | -3 | 0 | 0 | 12 | 19 | 2 | . | .
COc1ccc2nc(N/C(N)=N/C(=S)Nc3cccc(C)c3)nc(C)c2c1 | 42 | 6 | 25 | 28 | -15 | 30 | . | .
O=C(Nc1cccc(Cl)c1)C1CCCN(C2=NS(=O)(=O)c3ccccc32)C1 (stereo not drawn) | . | . | 0 | 4 | . | -7 | . | .
COc1ccc(-c2noc(COC(=O)c3ccco3)n2)cc1OC | . | . | 7 | 17 | . | -7 | . | .
CS(=O)(=O)Nc1cccc2cccnc12 | . | . | 7 | 14 | -11 | 11 | . | .
Clc1c2c(nc3ccccc13)CCC2 | 0 | -2 | -14 | 17 | -4 | 15 | . | .
CC1CCCC(C)N1C(=O)COC(=O)C1CCN(S(=O)(=O)c2ccc3c(c2)OCCO3)CC1 (stereo not drawn) | 5 | -4 | 21 | 23 | -9 | 21 | . | .
O=C(CCc1ccccc1)OCCOC(=O)CCc1ccccc1 | 15 | -12 | 2 | 9 | -3 | -4 | . | .
N#C/C(=C\c1cccc(NC(=O)c2ccccc2Cl)c1)C(=O)NCCc1ccccc1 | -2 | -18 | 57* | 60* | -121 | 66* | 61* | 57* | tim10 confirm=4
CN(C(=O)c1nn(C)c2c1CS(=O)(=O)c1ccccc1-2)c1cccc(Cl)c1 | 2 | -1 | 3 | 11 | 31 | -5 | . | .
SMILES | SKKanGAS inh | Calb FLC | TIM10 inh | tim23-1 inh | PfHsp90 set2 | tim10-1 inh | tim10-1 conf | tim23-1 conf | others
COC(=O)C1=C(C)N(Cc2ccco2)C(=O)/C1=C\c1ccc([N+](=O)[O-])cc1 | 19 | -4 | 66* | 64* | -7 | 62* | 77* | 57* | tim10 confirm=74*
Cc1nc2ccccc2n1C(=O)c1ccc(Cl)cc1[N+](=O)[O-] | 1 | -3 | 23 | 50* | -26 | 48* | 33* | 39*
CCNc1sc(C(=O)c2cccs2)c(N)c1-c1nc2ccccc2s1 | 25 | 0 | 45* | 72* | -21 | 53* | 31 | -6 | tim10 confirm=36*
Nc1nn2cc(-c3ccc(Br)cc3)nc2c2ccccc12 | 25 | 99* | 59* | 77* | -3 | 41* | 65* | 82* | tim10 confirm=65*
COc1ccccc1/C=C1\N=C(C(C)(C)C)OC1=O | -3 | 4 | 47* | 51* | 1 | 44* | 47* | 67* | tim10 confirm=34*
CN(C)CCCN(C(=O)CCc1ccccc1)c1nc2ccc(F)cc2s1 | -9 | -3 | 17 | 4 | 15 | 28 | . | .
CC1CCN(C(=O)CN2C(=O)C(=O)N(C)C2=O)c2ccccc2S1 (stereo not drawn) | . | . | -4 | -7 | -10 | -6 | . | .
CCOC(=O)N1CCN(C(=O)c2c(Cl)cnn2C)CC1 | 0 | -4 | 9 | 19 | -8 | 10 | . | .
O=C(O)CCSc1ccc([N+](=O)[O-])cc1[N+](=O)[O-] | ? | -3 | 7 | 51* | 27 | 44* | 30* | 53*
N/C(=N\OC(=O)c1ccccc1Cl)c1ccc(Cl)cc1 | 8 | -1 | 79* | 81* | . | 53* | 37* | 72* | tim10 confirm=82*
CC(C)(C)Nc1c([N+](=O)[O-])c(=O)sc2ccccc12 | 0 | 10 | 60* | 71* | 1 | 55* | 53* | 69* | tim10 confirm=49*
CC1CCN(C(=O)c2ccc([N+](=O)[O-])o2)CC1 | 0 | 4 | 6 | 56* | -8 | 41* | 40* | 58*
CC1CN(C(=O)Nc2ccc(F)cc2F)CC(C)O1 (stereo not drawn) | -2 | 4 | 3 | 4 | 2 | 2 | . | .
CCCc1cc(=O)oc2c(C)c(OCC(=O)NCCCN3CCOCC3)ccc12 | -7 | 0 | -7 | 6 | -17 | -4 | . | .
Cc1ccnc(NC(=O)c2ccc(OCc3c(C)noc3C)cc2)c1 | . | . | 8 | -7 | . | -3 | . | .
COc1cc2c(cc1NC(=O)CSc1ccccc1)oc1ccccc12 | -14 | 5 | 14 | 10 | 5 | 13 | . | .
